Screens: PubChem BioAssay, University of Kansas High Throughput Screening Laboratory
Pf apPOL inh: Pf-apPOL DNA polymerase inhibition; inhibition, % at 10 µM; Recombinant Pf-apPOL, molecular beacon fluorescence, 1.5 h; 0.25% of 210,000 active; AID 1794808
mHTT-CaM PPI inh: mHTT-calmodulin interaction abrogation. AlphaScreen His-mHTT/GST-CaM binding, luminescence. inhibition, % at 15 µM. 3.6% of 190,000 active
Target sequence (P42858 whole entry, looked up, change not shown): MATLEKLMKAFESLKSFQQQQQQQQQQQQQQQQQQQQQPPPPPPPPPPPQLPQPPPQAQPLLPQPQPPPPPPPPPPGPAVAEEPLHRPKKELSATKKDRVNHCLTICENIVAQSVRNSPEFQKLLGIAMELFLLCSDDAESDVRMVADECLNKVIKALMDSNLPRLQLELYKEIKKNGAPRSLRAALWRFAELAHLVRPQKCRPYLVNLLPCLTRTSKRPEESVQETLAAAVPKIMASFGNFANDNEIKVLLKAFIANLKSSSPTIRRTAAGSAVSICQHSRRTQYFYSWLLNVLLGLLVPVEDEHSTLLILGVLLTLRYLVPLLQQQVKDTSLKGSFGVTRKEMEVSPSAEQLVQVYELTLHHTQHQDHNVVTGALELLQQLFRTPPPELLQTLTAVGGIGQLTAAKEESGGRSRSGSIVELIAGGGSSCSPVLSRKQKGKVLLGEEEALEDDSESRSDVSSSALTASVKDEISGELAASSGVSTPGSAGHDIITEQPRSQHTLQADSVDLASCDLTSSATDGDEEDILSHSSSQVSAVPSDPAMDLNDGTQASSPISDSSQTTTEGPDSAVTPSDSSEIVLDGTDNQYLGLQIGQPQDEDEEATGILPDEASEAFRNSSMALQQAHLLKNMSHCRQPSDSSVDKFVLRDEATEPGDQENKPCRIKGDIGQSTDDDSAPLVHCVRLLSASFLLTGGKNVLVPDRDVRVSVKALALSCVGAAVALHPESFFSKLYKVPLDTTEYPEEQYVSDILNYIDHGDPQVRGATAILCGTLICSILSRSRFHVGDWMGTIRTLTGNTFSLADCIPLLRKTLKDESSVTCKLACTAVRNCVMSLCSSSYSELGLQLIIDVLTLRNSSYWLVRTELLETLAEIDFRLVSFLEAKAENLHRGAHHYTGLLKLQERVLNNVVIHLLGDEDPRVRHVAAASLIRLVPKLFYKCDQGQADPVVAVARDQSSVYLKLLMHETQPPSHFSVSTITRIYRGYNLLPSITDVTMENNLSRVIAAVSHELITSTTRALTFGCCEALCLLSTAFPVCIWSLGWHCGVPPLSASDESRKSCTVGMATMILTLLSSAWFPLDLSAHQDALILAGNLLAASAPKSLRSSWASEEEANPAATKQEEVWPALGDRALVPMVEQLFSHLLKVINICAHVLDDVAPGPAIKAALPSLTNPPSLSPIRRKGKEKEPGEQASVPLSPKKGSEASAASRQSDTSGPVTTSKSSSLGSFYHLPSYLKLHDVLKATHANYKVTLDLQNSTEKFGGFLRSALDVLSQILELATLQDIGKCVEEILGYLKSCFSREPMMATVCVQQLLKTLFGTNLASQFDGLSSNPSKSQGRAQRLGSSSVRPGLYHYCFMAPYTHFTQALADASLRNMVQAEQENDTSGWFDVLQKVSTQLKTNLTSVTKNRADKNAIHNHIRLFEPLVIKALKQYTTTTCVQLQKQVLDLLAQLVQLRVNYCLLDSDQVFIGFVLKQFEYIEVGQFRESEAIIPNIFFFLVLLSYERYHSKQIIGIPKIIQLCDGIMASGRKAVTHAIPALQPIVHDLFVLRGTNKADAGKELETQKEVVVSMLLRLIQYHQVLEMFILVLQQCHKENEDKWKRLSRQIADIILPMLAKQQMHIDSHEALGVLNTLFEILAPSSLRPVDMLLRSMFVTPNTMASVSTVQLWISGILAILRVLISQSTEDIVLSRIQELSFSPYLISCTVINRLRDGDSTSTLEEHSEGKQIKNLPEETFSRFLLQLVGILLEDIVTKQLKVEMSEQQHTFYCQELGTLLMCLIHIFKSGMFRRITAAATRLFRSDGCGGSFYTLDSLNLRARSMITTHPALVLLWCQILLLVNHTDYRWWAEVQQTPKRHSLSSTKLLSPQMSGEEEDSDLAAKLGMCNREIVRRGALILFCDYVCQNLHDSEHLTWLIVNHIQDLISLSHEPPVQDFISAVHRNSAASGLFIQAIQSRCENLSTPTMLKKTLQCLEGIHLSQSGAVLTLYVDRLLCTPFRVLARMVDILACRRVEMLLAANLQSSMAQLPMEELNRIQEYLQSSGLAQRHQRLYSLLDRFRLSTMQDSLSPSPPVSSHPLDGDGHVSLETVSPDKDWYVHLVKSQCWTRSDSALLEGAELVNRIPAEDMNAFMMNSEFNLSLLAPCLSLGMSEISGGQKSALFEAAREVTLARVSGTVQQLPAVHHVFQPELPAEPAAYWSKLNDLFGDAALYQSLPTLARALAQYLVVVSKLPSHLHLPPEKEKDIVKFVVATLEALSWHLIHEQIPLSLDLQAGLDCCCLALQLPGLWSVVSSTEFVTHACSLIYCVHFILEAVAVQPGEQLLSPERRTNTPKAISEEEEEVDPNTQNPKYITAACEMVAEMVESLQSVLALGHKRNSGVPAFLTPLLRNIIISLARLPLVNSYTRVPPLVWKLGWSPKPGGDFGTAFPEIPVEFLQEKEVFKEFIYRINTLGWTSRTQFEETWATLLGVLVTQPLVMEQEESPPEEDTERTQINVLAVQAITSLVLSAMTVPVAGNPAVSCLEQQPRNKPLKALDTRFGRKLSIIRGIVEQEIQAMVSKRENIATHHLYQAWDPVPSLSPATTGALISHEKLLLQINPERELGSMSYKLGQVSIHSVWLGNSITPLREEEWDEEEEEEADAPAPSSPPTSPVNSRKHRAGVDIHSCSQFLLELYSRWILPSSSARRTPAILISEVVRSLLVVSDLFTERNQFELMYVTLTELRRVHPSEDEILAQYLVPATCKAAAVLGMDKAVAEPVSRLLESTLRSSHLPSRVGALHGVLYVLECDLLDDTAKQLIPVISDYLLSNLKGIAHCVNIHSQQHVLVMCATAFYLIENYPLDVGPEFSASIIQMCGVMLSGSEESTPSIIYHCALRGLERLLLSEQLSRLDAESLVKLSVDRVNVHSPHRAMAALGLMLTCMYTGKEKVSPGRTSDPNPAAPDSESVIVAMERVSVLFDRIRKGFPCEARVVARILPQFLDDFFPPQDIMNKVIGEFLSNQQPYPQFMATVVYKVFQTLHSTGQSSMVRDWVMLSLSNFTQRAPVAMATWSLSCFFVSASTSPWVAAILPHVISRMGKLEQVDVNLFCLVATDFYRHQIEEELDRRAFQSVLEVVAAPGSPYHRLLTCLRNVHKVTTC
Each line names hits and unclear results; the compound was inactive in the other large screens; ! = a repeat was not active. This excerpt belongs to a sample that is enriched for hits. Cut-off read from the data, not from the text of the source: active = inhibition above about 50%; inactive = the rest.

COc1cc(OC)c(CNc2ccc3c(c2)CCC3)cc1Br	mHTT-CaM PPI inh 85
CC[N+]1(CC(O)COc2ccc(C34CC5CC(CC(C5)C3)C4)cc2)CCCC1 (stereo not drawn)	none
COc1cccc2c1OC1(C)CC2NC(=O)N1c1cccc(C)c1 (stereo not drawn)	none
Cc1ccc(Cc2c(C)nc3c(C(=O)NC4CCCC4)c[nH]n3c2=O)cc1	mHTT-CaM PPI inh 75.0
O=C(Nc1ccc(NC(=O)c2ccc(Br)o2)cc1)c1ccccc1	none
CSc1nnc2c(n1)OC(c1ccc(C(=O)O)cc1)Nc1ccc(Br)cc1-2 (stereo not drawn)	none
CCCCC(=O)Nc1ccc(Br)cc1C	none
O=C(c1cccc([N+](=O)[O-])c1)N1CCC(c2nc3ccccc3[nH]2)CC1	none
CCc1cc2c(=O)c(-c3ccc4c(c3)OCCO4)c(C)oc2cc1OCC(=O)OC(C)C	none
CC1(C)N=C(c2ccc(F)cc2)C(=O)N1CC(=O)Nc1cccc(F)c1	none
CCOc1cc(C)c(N)cc1C(C)C	none
CCS(=O)(=O)c1ccc(CC(=O)N2CCN(c3nc4c(F)cccc4s3)CC2)cc1	none
O=C1C=CC(=O)N1c1ccc(-c2nc3ccccc3o2)cc1	mHTT-CaM PPI inh 53
Cc1cc(Cl)ccc1OCC(=O)Nc1ccc2oc(-c3ccncc3)nc2c1	none
O=[N+]([O-])c1cccc2c1NC(c1ccc(F)cc1)C1CC=CC21 (stereo not drawn)	mHTT-CaM PPI inh 83.0
Cc1cc(C(=O)N2CCCC(C)C2)nc2cc(-c3ccccn3)nn12 (stereo not drawn)	none
CC(Oc1ccccc1)C(=O)Nc1ccc(S(=O)(=O)NC(C)(C)C)cc1 (stereo not drawn)	none
N#CC1=C(N)OC2=C(CC/C2=C\c2ccccc2)C1c1ccccc1 (stereo not drawn)	mHTT-CaM PPI inh 90.0
O=C(CSc1n[nH]c(-c2ccncc2)n1)c1ccc(O)c(O)c1	mHTT-CaM PPI inh 84!
CC(=O)Nc1ccccc1NC(=O)Cc1ccc(Cl)cc1	Pf apPOL inh 94.8
O=[N+]([O-])c1cc2c(cc1CN1CCN(c3ccccc3)CC1)OCO2	none
Cc1nn(-c2ccccc2)c2nc(N3CCC(NC(=O)c4cccs4)CC3)sc12	none
CCc1cccc(C)c1N(C(=O)CSc1nc2ccccc2[nH]1)C(C)COC (stereo not drawn)	mHTT-CaM PPI inh 52
Cc1cc(C)cc(S(=O)(=O)N2CCCC(C)(C(=O)NCc3ccc(F)cc3)C2)c1 (stereo not drawn)	mHTT-CaM PPI inh 52
Cc1cccc(NC(c2ccccc2[N+](=O)[O-])c2ccc3ccc(C)nc3c2O)n1 (stereo not drawn)	mHTT-CaM PPI inh 75.0
O=S(=O)(O)c1ccc(O)c2ncccc12	mHTT-CaM PPI inh 100
COc1ccccc1NC(=O)C1=C(C)Nc2nnnn2C1c1cccc(Cl)c1 (stereo not drawn)	none
COc1ccc(CNC(=O)CN(C)S(=O)(=O)c2ccc3[nH]c4c(c3c2)CCCC4)cc1	none
OCCNCCOc1ccc(Cl)cc1	Pf apPOL inh 76.9
Cc1oc(C2CCN(C(=O)c3cc4ccccc4[nH]3)CC2)nc1C(=O)N(C)C	none
CCN(CCN(C)C)Cc1cccc(Cl)c1Cl	none
O=C(NC1CCCC1)c1nn2c(C(F)(F)F)cc(-c3ccco3)nc2c1Br	none
Cc1ccc2c(c1)/C(=c1\sc3nc4ccccc4n3c1=O)C(=O)N2	Pf apPOL inh 55
O=[N+]([O-])c1cccc(S(=O)(=O)n2cc(Br)cn2)c1	mHTT-CaM PPI inh 80.4
Cn1ccc(-c2ccccc2)n1	none
Cc1cccc(NC(=O)COc2ccc(Cl)cc2Cl)c1C	none
Cc1ccc(NC(=O)c2ccc3c(c2)N(S(C)(=O)=O)CC3)cc1Cl	none
O=C(Cn1nc2c(c1NC(=O)c1c[nH]c3ccccc13)CSC2)NCCc1ccccc1	mHTT-CaM PPI inh 93
COc1ccc(NC(=O)COc2cc(C)c(Br)c(C)c2)c(OC)c1	none
Cc1cc(O)c(C(C)C)cc1N=C1CSC(=O)N1	mHTT-CaM PPI inh 53.0
CCCS(=O)(=O)N1CCc2ccc(NS(=O)(=O)c3ccc(C)s3)cc2C1	none
O=S(=O)(NC1CCCCC1)c1ccc2[nH]c3c(c2c1)CCCCC3	mHTT-CaM PPI inh 95.5
CCCCC(=O)N1CCc2c(c(C(=O)NCc3ccc(F)cc3)nn2C)C1	none
O=C(Cc1c[nH]c2ccccc12)N(CC1CCCO1)C1(C(=O)NC2CCCC2)CCCCC1 (stereo not drawn)	mHTT-CaM PPI inh 67.0
O=C(Nc1ccc(Cl)cc1)c1cc(S(=O)(=O)NCc2ccc(F)cc2)ccc1F	none
O=S(=O)(NC1CCCc2ccccc21)c1cccc2nonc12 (stereo not drawn)	none (no result: mHTT-CaM PPI inh)
COc1ccc(CNC(=O)C2CCN(C/C(C)=C/c3ccccc3)CC2)cc1	none
COCCNC(=O)C1Cc2ccccc2N2CCN(c3cccc(Cl)c3)CC12 (stereo not drawn)	mHTT-CaM PPI inh 57
NC(=Nc1nc2ccccc2s1)NC(=O)c1ccccc1N	none
O=C(NCC(c1cccs1)N1CCCC1)c1ccc(Br)o1 (stereo not drawn)	none
COc1cc2c(cc1OC)CN(Cc1cc([N+](=O)[O-])ccc1O)CC2	none
COc1ccc(C2C(=O)N(C3CCC(C)CC3)CC(=O)N2Cc2ccccc2Cl)cc1OC (stereo not drawn)	none
CC(C)(C)n1nc2c(c1NC(=O)c1ccco1)CS(=O)C2 (stereo not drawn)	none
CCOc1ccc(NC(=O)c2cccc3ccccc23)c([N+](=O)[O-])c1	mHTT-CaM PPI inh 63
Cn1ccc2c(N(c3ccccc3)C3CCCCC3)cc3c(c21)C1CCC3O1 (stereo not drawn)	none
Cc1ccc(C(=O)N2CCc3[nH]cnc3C23CCCC3)c(C)c1	none
CN(C)CCCN1C(=O)C(O)=C(C(=O)c2ccco2)C1c1cccs1 (stereo not drawn)	none (no result: Pf apPOL inh)
COc1cccc2cc(-c3cc(=O)oc4cc(OCC#N)ccc34)c(=O)oc12	none
CN1CC=C2C(C#N)=C(N)C(C#N)(C#N)C(c3ccccc3)C2C1 (stereo not drawn)	none
COc1ccc(C)cc1NS(=O)(=O)c1ccc2[nH]c3c(c2c1)CCCC3	mHTT-CaM PPI inh 81
Cc1ccc(C)c(C(=O)N2CCC3(CC2)NC(=O)N(Cc2cccc(Cl)c2)C3=O)c1	none
CN(C(=O)Cc1c[nH]c2ccccc12)C1(C(=O)NC2CCCC2)CCCCC1	none
O=C(Sc1ccccc1)c1ccc2ncsc2c1	none (no result: mHTT-CaM PPI inh)
Cc1ccccc1-n1c(CCC(=O)O)ccc1-c1cccs1	none
C[C@H]1[C@@H](OC(=O)NCCc2ccccc2)CC[C@@]23CCCN2C(=O)CCC[C@@H]13	none
COc1ccccc1N1CCN(C(=O)c2cn(-c3ccc(F)cc3F)c(=O)c3ccccc23)CC1	none
O=C(NCc1csc(C2CCCN(C(=O)C3CC3)C2)n1)C1CC1 (stereo not drawn)	none
Cn1cc(C(=O)NCCc2c[nH]c3ccccc23)c2nn(-c3ccccc3)c(=O)c-2c1	none
CCCc1noc(-c2cccnc2N2CCCN(C(=O)CC3CCCCC3)CC2)n1	none
O=[N+]([O-])c1ccc(S(=O)(=O)N2CC3C4C=CC(C4)C3C2)cc1 (stereo not drawn)	none
Cc1ccc(CNC(=O)c2cnc3c(-c4cccc(C(F)(F)F)c4)cnn3c2C)o1	none
CC1(C)S[C@@H]2[C@H](NC(=O)COc3ccccc3)C(=O)N2[C@H]1C(=O)OCc1cccc2cccnc12	mHTT-CaM PPI inh 51
COc1ccccc1N1CCN(C(=O)c2nn(-c3ccc(F)cc3)cc2OC)CC1	mHTT-CaM PPI inh 68
O=C1CCc2c1[nH]c1ccc(C3CCCCC3)cc21	none
O=C(Nc1nc(-c2ccccn2)cs1)c1ccc(S(=O)(=O)N2CCCCC2)cc1	mHTT-CaM PPI inh 100
O=C1c2ccccc2-c2onc3c(N4CCOCC4)cc(Nc4cccc(F)c4)c1c23	none
O=C(C1CCCO1)N1CCC(OCc2nc(-c3cnccn3)no2)CC1 (stereo not drawn)	none
COC(=O)c1ccc(NC(=O)C(=O)NCc2ccc3c(c2)OCO3)cc1	none
CC(/C=C1\SC(=S)N(CC(=O)O)C1=O)=C\c1ccccc1	none (no result: mHTT-CaM PPI inh)
N=c1c(C(=O)NCc2ccco2)cc2c(=O)n3ccccc3nc2n1CCCO	none
O=C1CCCC2=C1C(c1ccncc1)n1nc(-c3cccc(Cl)c3)nc1N2 (stereo not drawn)	mHTT-CaM PPI inh 55
